# Where two headings read alike, the source gives them in different places.
# Columns and labels:
# Design in all cases: species or system human, MV4-11 + K-562 + COLO205 + SK-N-BE2 + OVCAR-8
# FER = settings: read-out: apparent Kd, compound concentrations: 100 nM and 1000 nM (sheet 'Samples'), n = 1
# MAPK10 = settings: read-out: apparent Kd, compound concentrations: 100 nM and 1000 nM (sheet 'Samples'), n = 1
# MARK2 = settings: read-out: apparent Kd, compound concentrations: 100 nM and 1000 nM (sheet 'Samples'), n = 1
# PIP4K2C = settings: read-out: apparent Kd, compound concentrations: 100 nM and 1000 nM (sheet 'Samples'), n = 1
# PRKAA1 = settings: read-out: apparent Kd, compound concentrations: 100 nM and 1000 nM (sheet 'Samples'), n = 1
# PRKCA = settings: read-out: apparent Kd; compound concentrations: 100 nM and 1000 nM (sheet 'Samples'), CATDS: 6.3313527827085804E-3; n = 1
# RPS6KB1 = settings: read-out: apparent Kd, compound concentrations: 100 nM and 1000 nM (sheet 'Samples'), n = 1
# STK16 = settings: read-out: apparent Kd, compound concentrations: 100 nM and 1000 nM (sheet 'Samples'), n = 1
# TNIK = settings: read-out: apparent Kd; compound concentrations: 100 nM and 1000 nM (sheet 'Samples'), CATDS: 6.3415403729181101E-3; n = 1
# ERCC2 = settings: read-out: apparent Kd, compound concentrations: 100 nM and 1000 nM (sheet 'Samples'), n = 1
# PRKACA = settings: read-out: apparent Kd, compound concentrations: 100 nM and 1000 nM (sheet 'Samples'), n = 1
# PRKACB = settings: read-out: apparent Kd, compound concentrations: 100 nM and 1000 nM (sheet 'Samples'), n = 1
# ROCK2 = settings: read-out: apparent Kd; compound concentrations: 100 nM and 1000 nM (sheet 'Samples'), CATDS: 3.3185939241444598E-2; n = 1
# PRKCQ = settings: read-out: apparent Kd, compound concentrations: 100 nM and 1000 nM (sheet 'Samples'), n = 1
# CSNK1A1 = settings: read-out: apparent Kd; compound concentrations: 100 nM and 1000 nM (sheet 'Samples'), CATDS: 5.7270515376472299E-2; n = 1
# CSNK1D = settings: read-out: apparent Kd; compound concentrations: 100 nM and 1000 nM (sheet 'Samples'), CATDS: 0.19590664085395099; n = 1
# MAPK8 = settings: read-out: apparent Kd; compound concentrations: 100 nM and 1000 nM (sheet 'Samples'), CATDS: 8.8818893864712808E-3; n = 1
smiles,measurement,setting,value
COc1ccc(Nc2ncc(C#N)c(Nc3ccccc3C(N)=O)n2)cc1N1CCN(C)CC1.Cl [GSK1558669A],potency estimated from few doses,FER; CATDS: 1.1172004845485001E-2,137 nM
same,potency estimated from few doses,MAPK10; CATDS: 6.8664179629566802E-3,783 nM
same,potency estimated from few doses,MARK2; CATDS: 8.7535455285316904E-3,289 nM
same,potency estimated from few doses,PIP4K2C; CATDS: 5.8169442722308101E-3,2240 nM
same,potency estimated from few doses,PRKAA1; CATDS: 2.0149023571651901E-2,36.6 nM
same,potency estimated from few doses,PRKCA,1220 nM
same,potency estimated from few doses,RPS6KB1; CATDS: 6.0370811384274602E-3,1680 nM
same,potency estimated from few doses,STK16; CATDS: 6.09253969178725E-3,1570 nM
same,potency estimated from few doses,TNIK,1210 nM
CN(c1ccc(NC(=O)Nc2cccc(Cl)c2)cc1)c1ccnc(N)n1.Cl [GW830707A],potency estimated from few doses,ERCC2; CATDS: 2.8634029570059099E-2,22.5 nM
same,potency estimated from few doses,FER; CATDS: 3.09824946210665E-2,19.3 nM
same,potency estimated from few doses,PRKAA1; CATDS: 2.0241658974681501E-2,51.3 nM
same,potency estimated from few doses,PRKACA; CATDS: 2.4809932188679999E-2,30.7 nM
same,potency estimated from few doses,PRKACB; CATDS: 1.9106655898432998E-2,60.7 nM
same,potency estimated from few doses,ROCK2,16.9 nM
same,potency estimated from few doses,RPS6KB1; CATDS: 1.09553659906664E-2,1160 nM
Clc1cc(Cl)cc(Nc2ccnc(Nc3cc(Cl)cc(Cl)c3)n2)c1 [GSK175726A],potency estimated from few doses,ERCC2; CATDS: 2.00031391959163E-2,132 nM
same,potency estimated from few doses,FER; CATDS: 2.0209257750724199E-2,130 nM
same,potency estimated from few doses,PRKAA1; CATDS: 1.70258179859262E-2,183 nM
same,potency estimated from few doses,PRKCQ; CATDS: 8.3428687268584899E-3,1870 nM
CCOC(=O)N1CCC(n2cnc(-c3ccc(F)cc3)c2-c2ccnc(N)n2)CC1 [SB-219952],potency estimated from few doses,CSNK1A1,44.2 nM
same,potency estimated from few doses,CSNK1D,9.15 nM
same,potency estimated from few doses,ERCC2; CATDS: 2.0109331844810101E-2,213 nM
same,potency estimated from few doses,FER; CATDS: 1.3888971219533201E-2,416 nM
same,potency estimated from few doses,MAPK10; CATDS: 4.1731696442012502E-2,69 nM
same,potency estimated from few doses,MAPK8,1210 nM
same,potency estimated from few doses,MARK2; CATDS: 9.1119285329163396E-3,1120 nM
same,potency estimated from few doses,PRKAA1; CATDS: 1.3066263921832201E-2,471 nM
same,potency estimated from few doses,PRKACA; CATDS: 8.0141425433071494E-3,1690 nM
same,potency estimated from few doses,PRKACB; CATDS: 7.9637145567790901E-3,1730 nM
Cl.Nc1c(C(=O)c2cccc(C#CCN3CCCCC3)c2)cnn1-c1ccc(F)cc1 [RO1154461-001],potency estimated from few doses,ERCC2; CATDS: 5.2130998617594002E-2,63.2 nM
same,potency estimated from few doses,FER; CATDS: 4.9023130772968097E-2,68.9 nM
same,potency estimated from few doses,PIP4K2C; CATDS: 1.00291751764076E-2,1910 nM
same,potency estimated from few doses,PRKAA1; CATDS: 1.6696552241267201E-2,436 nM
same,potency estimated from few doses,PRKACA; CATDS: 1.0779981289506101E-2,1440 nM
same,potency estimated from few doses,PRKACB; CATDS: 1.14120731511483E-2,1190 nM
same,potency estimated from few doses,PRKCQ; CATDS: 1.06314955132201E-2,1520 nM
O=C1N=C(NCCc2ccc(Cl)cc2)S/C1=C\c1ccc2ncccc2c1 [RO4498479-000],potency estimated from few doses,ERCC2; CATDS: 2.1515421316076401E-2,142 nM
same,potency estimated from few doses,FER; CATDS: 1.93209734431329E-2,166 nM
same,potency estimated from few doses,MARK2; CATDS: 8.1372297919538004E-3,960 nM
same,potency estimated from few doses,PIP4K2C; CATDS: 8.2219500153899797E-3,930 nM
same,potency estimated from few doses,PRKAA1; CATDS: 1.37789233680672E-2,289 nM
same,potency estimated from few doses,PRKACA; CATDS: 8.4640851007318392E-3,854 nM
same,potency estimated from few doses,PRKACB; CATDS: 9.3487346254019794E-3,654 nM
same,potency estimated from few doses,PRKCQ; CATDS: 7.7984631053202198E-3,1100 nM
Cc1ccc(Nc2ccnc(Nc3ccc4c(c3)CS(=O)(=O)C4)n2)cc1O.Cl [GW579362A],potency estimated from few doses,STK16; CATDS: 2.76147737346315E-2,1620 nM
CN(c1ccc(NC(=O)N2CCN(CCCN3CCOCC3)CC2)cc1)c1ccnc(Nc2ccc(CS(C)(=O)=O)cc2)n1.Cl [GW830899A],potency estimated from few doses,ERCC2; CATDS: 3.5571834197337601E-2,471 nM
same,potency estimated from few doses,FER; CATDS: 2.4500715622852599E-2,940 nM
same,potency estimated from few doses,MARK2; CATDS: 1.9891178500976402E-2,1550 nM
same,potency estimated from few doses,PRKAA1; CATDS: 2.4895545924416802E-2,909 nM
same,potency estimated from few doses,PRKACB; CATDS: 1.9426092751651199E-2,1660 nM
same,potency estimated from few doses,PRKCQ; CATDS: 2.35958557762035E-2,1020 nM

# From article PMC11062922 (Nature Chemical Biology, 2023)
